High-throughput results (PubChem BioAssay)
D3 ag – agonists of human D3 dopamine receptor | 410,000 tested, 0.58% active | P35462 | AID 652048 | D3R DiscoveRx beta-arrestin cells, luminescence, 90 min | max activation, %; in the data active means max activation above about 30%; further: 0% is about no effect
Target sequence (P35462 whole entry, looked up): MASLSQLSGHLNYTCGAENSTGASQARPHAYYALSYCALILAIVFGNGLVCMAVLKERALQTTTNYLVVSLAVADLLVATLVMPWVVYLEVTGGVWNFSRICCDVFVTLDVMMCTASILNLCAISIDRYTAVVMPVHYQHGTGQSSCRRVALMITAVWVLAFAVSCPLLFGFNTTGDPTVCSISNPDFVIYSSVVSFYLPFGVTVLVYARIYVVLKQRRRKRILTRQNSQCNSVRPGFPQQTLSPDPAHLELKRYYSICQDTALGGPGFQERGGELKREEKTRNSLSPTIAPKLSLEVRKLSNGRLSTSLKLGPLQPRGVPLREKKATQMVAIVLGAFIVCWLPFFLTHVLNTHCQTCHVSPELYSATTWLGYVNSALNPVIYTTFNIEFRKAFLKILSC
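Cells at 1500/well, incubated overnight, then treated with pinned compounds (dopamine as control) for 90 min at 37 degrees C. DiscoveRx reagent added for 30 - 60 minutes at room temperature; luminescence read.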
DRD3 antagonist – antagonists of human D3 dopamine receptor. P35462. max response, negative = inhibition, %. 360,000 tested, 2.5% active. D3R cells, DiscoveRx beta-arrestin luminescence, antagonist mode; hits give low values; in the data active means max response below about -50%; inconclusive means no clear call, values can overlap the other calls; further: on the % scale 0 is the no-effect control and ±100 the full control effect
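Cells expressing the human receptor were seeded at 1500 cells/well, incubated overnight at 37 degrees C in 5% CO2, then exposed to library compounds with dopamine controls for 90 minutes at 37 degrees C before luminescent detection.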
PI4K2A block – inhibitors of human PI4K2A; purified PI4K2A, ADP-Glo luminescence, 1 h; hits give low values; activity change, negative = inhibition, % at 76.9 µM; 420,000 tested, 0.13% active; in the data active means activity change below about -50%; inconclusive means mostly about -30% to -49%;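 further: -100% = wells without enzyme as full effect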
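In this quantitative HTS, ADP production by PI4K2A was quantified luminescently after 1 h at ambient temperature; 100 microM adenosine served as plate-quality control.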
PI5P4Ka inh – blocks human PI5P4K alpha kinase activity | PI5P4Kalpha enzyme, ADP-Glo luminescence, 60 min; hits give low values | 330,000 tested, 1.2% active | max response, %; active means max response of -50% or lower; inconclusive means between -30% and -50%; inactive means -30% or higher; further: value at the top dose of about 77 µM; on the % scale 0 is the no-effect control and ±100 the full control effect
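PI5P4Kalpha ADP-Glo assay; 5 microM ATP final; 60 min RT reaction; HEPES pH 7.4/EGTA/CHAPS, 5% DMSO; controls lacking substrate or enzyme; luminescent end-point.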
LDHA inh – blocks human lactate dehydrogenase A | P00338 | purified LDHA, NADH/diaphorase-resazurin fluorescence; hits give low values | activity change, % (values are at about 110 or 230 µM) | 480,000 tested, 0.15% active | AID 1347041; in the data active means activity change below about -30%; inconclusive means mostly about -25% to -30%;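 further: plate controls were DMSO wells for no effect and wells without enzyme for full effect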
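Human LDH5 (2 nM) was incubated with 0.06 mM NADH and 0.2 mM pyruvate for 5 min at room temperature in Tris pH 7.4. Remaining NADH was coupled through diaphorase/resazurin, and resorufin fluorescence was read at 0 and 20 min.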
* hit, by the source's call; ? = inconclusive; . = no result given. An excerpt weighted towards active compounds, which were near 3.3% of everything screened.

SMILES	D3 ag	DRD3 antagonist	PI4K2A block	PI5P4Ka inh	LDHA inh
Cc1ccc(S(=O)(=O)Nc2ccc(N3CCN(C)CC3)nc2)cc1	-16	-59*	8	-2	1
O=C(NCCc1c[nH]c2ccc(Cl)cc12)c1ccc(F)cc1F	.	.	.	.	-7
CC1(C)Oc2ccc(C(=O)NC3CCCC3)cc2N(CC(=O)NC2CCCC2)C1=O	-5	-76*	-3	0	-13
CC(C)(C)c1ccc(-n2nc(C#N)c(Cl)cc2=O)cc1	-9	-95*	52	2	-5
CCOC(=O)c1ccc(NC(=O)N2CCN(Cc3ccc(Cl)s3)CC2)cc1	.	.	.	.	1
CCCc1nc2ccccc2n1CCOc1ccccc1	-5	-62*	5	1	-5
COc1ccc(CN2CCN(Cc3ccc(Br)cc3)CC2)c(OC)c1OC	-19	?	-1	1	-30*
COc1ccccc1C(=O)NNC(=O)c1ccc(NS(=O)(=O)c2cccs2)cc1	12	8	-2	1	-1
CN(CCOc1ccc(Cl)cc1)CC(O)c1ccccc1 (stereo not given)	-9	-52*	-5	-1	-18
COc1ccc(-c2nnn(CC(=O)N3CCOCC3)n2)cc1	5	-60*	1	.	-9
CC1=C/C(=N\NC(=S)Nc2cccnc2)CC(C)(C)C1	-10	-51*	2	-12	-10
CC1CCC2C3(C)COC(C)(C)OC3CC[C@]2(C)[C@@]12CCC1(CCOC1)O2 (stereo not given in full)	.	.	.	.	2
CCN(C(=O)c1cn(CC(C)C)c(=O)c2cc(OC)c(OC)cc12)c1cccc(C)c1	.	.	.	.	13
CC1=C([N+](=O)[O-])C(c2cccc(Br)c2)C2=C(N1)c1ccccc1C2=O (stereo not given)	2	-94*	1	-24	2
COCCCNCCCCOc1c(Cl)cc(C)cc1Br	-10	-77*	-2	-3	-23
CCN1C(=O)c2ccccc2S(=O)c2ccc(C(=O)NCc3ccc(C)cc3)cc21 (stereo not given)	-19	.	-1	.	-3
CCn1c(C)nc2cc(S(=O)(=O)N3CCCCC3)ccc21	-5	1	-11	1	-11
O=C(CCOc1ccccc1)Nc1ccnn1C1CCN(CCc2ccccc2)CC1	-18	-52*	-2	3	-6
COCCn1c(-n2nc(C)c(C)c2C)nc2c1c(=O)n(Cc1ccccc1C)c(=O)n2C	.	.	.	.	-1
O=C(NCCCN1CCCC1=O)c1cc2cc(F)ccc2[nH]1	.	.	.	.	1
CCOc1ccc(S(=O)(=O)n2ccnc2C)cc1C(C)(C)C	.	.	.	.	-7
COc1cccc(/C=C2\CCc3ccccc3C2=O)c1	3	22	-69*	-9	-9
C=CCOc1ccc(C(=O)Nc2cccc(C)c2)cc1	.	.	.	.	1
NS(=O)(=O)c1ccc(N=Nc2c[nH]c(=O)c(O)c2)cc1	-11	-66*	-62*	-63*	50
Cc1cc(C)c2nc(-c3ccncc3)cc(C(=O)Nc3nccs3)c2c1	.	.	.	.	-3
SMILES	D3 ag	DRD3 antagonist	PI4K2A block	PI5P4Ka inh	LDHA inh
O=C(Nc1cccc(Br)c1)c1ccc2nc(N3C(=O)CCC3=O)sc2c1	-3	?	0	-58*	0
COc1ccc2c(c1)CC/C(=C\Nc1ccc3c(c1)OCO3)C2=O	-4	-3	-3	.	17
Cc1cc(N2C(=O)C(O)=C(C(=O)c3cc4ccccc4o3)C2c2cccc(Br)c2)no1 (stereo not given)	5	21	-2	-53*	-22
c1nc(SSc2ncnc3nc[nH]c23)c2[nH]cnc2n1	0	-21	4	-80*	8
CCCNC(=O)COC(=O)c1c[nH]c2ccccc12	.	.	.	.	6
Cc1c[nH]c2cccc(-c3c(Cl)cccc3Cl)c12	.	.	0	.	.
Cc1ccc(/C=C/C(=O)c2ccc(-c3ccccc3)cc2)o1	.	.	.	.	5
COC(=O)c1c(NC(=O)c2cc3ccccc3s2)sc(C)c1C	.	.	.	.	2
CS(=O)(=O)c1ccc2nc(NC(=O)c3ccccc3Cl)sc2c1	-15	0	-3	-7	1
CCOC(=O)c1sc(NC(=O)CSc2nc(C)cc(C)n2)c(C#N)c1C	2	7	2	.	-4
COc1cc(OC)c2c(C)c(CC(=O)Nc3nc4ccccc4[nH]3)c(=O)oc2c1	.	.	.	.	12
Oc1ccc2ccccc2c1N=Nc1ccc(F)cc1	-19	-19	-4	0	1
Cc1sc2nc(C3CC3)nc(SCC(=O)N3c4ccccc4CC3C)c2c1C (stereo not given)	42*	54	-1	.	-2
CN1C(=O)/C(=C2/C=Cc3ccccc3N2CCCS(=O)(=O)O)SC1=S	-25	-125*	-24	-3	6
COc1ccc(OCCSc2nc(C)nc3ccccc23)cc1	55*	63	-3	34	-4
O=C(CCc1cc(Cl)no1)Nc1ccc2oc(-c3ccccc3F)cc(=O)c2c1	.	.	.	.	1
COc1ccc(N2CCN(C(=O)c3ccc(CS(=O)c4cccc(Cl)c4)o3)CC2)cc1 (stereo not given)	1	0	-3	3	1
OC(CSc1ccccc1Cl)CN1CCN(c2ccc(F)cc2)CC1 (stereo not given)	-28	-81*	0	.	2
COC(=O)[C@]12C[C@H](CC(=O)NCCC(C)C)C(=O)N(CCC3=CCCCC3)C1=C[C@H](C1CCCC1)O[C@@H]2C	.	.	-3	.	.
COc1ccc(C)c(-n2c(=O)n(Cc3ccccc3)c(=O)c3[nH]cnc32)c1	-29	-97*	-2	-2	-2
Cc1cc(C(=O)CCl)c(C)n1CCc1ccc(F)cc1	0	-17	-2	8	1
O=[S+]([O-])(/C=C/c1nc(Nc2cc(F)cc(F)c2)c2ncn(CC(F)F)c2n1)c1ccccc1	.	.	.	.	-3
CC(=O)NC1CC2CCCC(C1)N2Cc1ccc(C)cc1 (stereo not given)	-7	-113*	2	-4	-8
COc1ccc(C2=Nc3ccc(Br)cc3C(c3ccccc3)N2CC(=O)NN)cc1 (stereo not given)	-16	-93*	-4	-9	-8
C[C@@H](O)CNC(=O)c1nc(-c2ccc3[nH]ccc3c2)no1	.	.	.	.	9
SMILES	D3 ag	DRD3 antagonist	PI4K2A block	PI5P4Ka inh	LDHA inh
Cc1cccc(OCC(=O)Nc2ccc3c(c2)nc(CN2CCCCC2)n3C)c1	-14	-92*	-3	0	8
CN(C)C(=O)CCS(=O)(=O)Cc1coc(-c2cccc(F)c2)n1	.	.	.	.	-3
COc1cccc(CN(C)C(c2ccccc2)c2ccccc2)c1OC	-18	-51*	1	2	2
CCOC(=O)C(C)N1C(=O)S/C(=C\c2ccc(-c3ccccc3C(=O)O)o2)C1=O (stereo not given)	1	0	-12	?	-3
Cc1ccc(CNC(=O)[C@H](C)[C@H]2C[C@]2(C)[C@H](NC(=O)OCc2ccccc2)c2ccccc2)o1	-23	-24	1	-52*	0
COc1ccc([C@H]2CC(=O)C=C(c3ccc4ccccc4c3)C2)cc1OC	42*	38	-1	8	-10
